Columns and labels:
Conditions in all cases: concentration: 1 μM,replicates: in singlicate; n = 1
[1] = system: CAMK1
[2] = system: CAMK2A
[3] = system: CAMK2B
[4] = system: CAMK2D
[5] = system: CAMK2G
[6] = system: CAMK4
[7] = system: CAMKK1
[8] = system: CAMKK2
[9] = system: CASK
[10] = system: T1, CDC2L1
T1 construct: gene CDK11B

[11] = system: CDC2L2
[12] = system: T2, CDC2L5
T2 construct: gene CDK13

[13] = system: T3, CDK11
T3 construct: gene CDK19

[14] = system: CDK2
[15] = system: CDK3
[16] = system: CDK4-cyclinD1
[17] = system: CDK4-cyclinD3
[18] = system: CDK4
[19] = system: CDK5
[20] = system: CDK7
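Also: KINOMEscan kinase panel screen.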

## Cl.Cl.NC[C@H](CC1CCCCC1)NC(=O)c1cc(Br)c(-c2ccnc3[nH]ccc23)s1 [GSK1581427]
[1]
  %Inh: 13%
[2]
  %Inh: 0%
[3]
  %Inh: 0%
[4]
  %Inh: 4%
[5]
  %Inh: 34%
[6]
  %Inh: 0%
[7]
  %Inh: 0%
[8]
  %Inh: 20%
[9]
  %Inh: 53%
[10]
  %Inh: 0%
[11]
  %Inh: 0%
[12]
  %Inh: 0%
[13]
  %Inh: 12%
[14]
  %Inh: 0%
[15]
  %Inh: 0%
[16]
  %Inh: 0%
[17]
  %Inh: 6%
[18]
  %Inh: 0%
[19]
  %Inh: 0%
[20]
  %Inh: 45%

## C=CC(=O)Nc1cc2c(Nc3ccc(F)c(Cl)c3)ncnc2cc1OCCCN1CCOCC1 [GW781483]
[1]
  %Inh: 14%
[2]
  %Inh: 0%
[3]
  %Inh: 0%
[4]
  %Inh: 0%
[5]
  %Inh: 15%
[6]
  %Inh: 0%
[7]
  %Inh: 6%
[8]
  %Inh: 14%
[9]
  %Inh: 0%
[10]
  %Inh: 0%
[11]
  %Inh: 0%
[12]
  %Inh: 19%
[13]
  %Inh: 15%
[14]
  %Inh: 0%
[15]
  %Inh: 0%
[16]
  %Inh: 27%
[17]
  %Inh: 11%
[18]
  %Inh: 23%
[19]
  %Inh: 0%
[20]
  %Inh: 17%

## Cc1cc(C(=O)Nc2ccc(Oc3ccc4nc(NC(=O)C5CC5)cn4n3)cc2)nn1-c1ccccc1
[1]
  %Inh: 10%
[2]
  %Inh: 0%
[3]
  %Inh: 0%
[4]
  %Inh: 12%
[5]
  %Inh: 0%
[6]
  %Inh: 16%
[7]
  %Inh: 22%
[8]
  %Inh: 16%
[9]
  %Inh: 0%
[10]
  %Inh: 18%
[11]
  %Inh: 6%
[12]
  %Inh: 0%
[13]
  %Inh: 3%
[14]
  %Inh: 0%
[15]
  %Inh: 39%
[16]
  %Inh: 13%
[17]
  %Inh: 0%
[18]
  %Inh: 4%
[19]
  %Inh: 0%
[20]
  %Inh: 0%

## CC(C)Nc1cc(-c2ccc3c(N)n[nH]c3c2)nc(N)n1 [GSK2221681]
[1]
  %Inh: 24%
[2]
  %Inh: 0%
[3]
  %Inh: 0%
[4]
  %Inh: 0%
[5]
  %Inh: 27%
[6]
  %Inh: 0%
[7]
  %Inh: 0%
[8]
  %Inh: 5%
[9]
  %Inh: 13%
[10]
  %Inh: 0%
[11]
  %Inh: 0%
[12]
  %Inh: 0%
[13]
  %Inh: 0%
[14]
  %Inh: 21%
[15]
  %Inh: 0%
[16]
  %Inh: 0%
[17]
  %Inh: 0%
[18]
  %Inh: 0%
[19]
  %Inh: 0%
[20]
  %Inh: 0%

## Cl.Oc1cc(-c2nc(-c3ccccc3)[nH]c2-c2ccncc2)ccc1Cl [SB-386023]
[1]
  %Inh: 0%
[2]
  %Inh: 0%
[3]
  %Inh: 0%
[4]
  %Inh: 0%
[5]
  %Inh: 0%
[6]
  %Inh: 0%
[7]
  %Inh: 0%
[8]
  %Inh: 4%
[9]
  %Inh: 10%
[10]
  %Inh: 0%
[11]
  %Inh: 0%
[12]
  %Inh: 1%
[13]
  %Inh: 5%
[14]
  %Inh: 4%
[15]
  %Inh: 0%
[16]
  %Inh: 2%
[17]
  %Inh: 0%
[18]
  %Inh: 47%
[19]
  %Inh: 32%
[20]
  %Inh: 11%

## Cl.Cl.Nc1nc(-c2ccc3c(N)n[nH]c3c2)cc(N2CCCC(NC(=O)c3ccccc3)C2)n1 (stereo not shown) [GSK2286775]
[1]
  %Inh: 18%
[2]
  %Inh: 0%
[3]
  %Inh: 0%
[4]
  %Inh: 11%
[5]
  %Inh: 19%
[6]
  %Inh: 0%
[7]
  %Inh: 18%
[8]
  %Inh: 14%
[9]
  %Inh: 16%
[10]
  %Inh: 0%
[11]
  %Inh: 31%
[12]
  %Inh: 0%
[13]
  %Inh: 11%
[14]
  %Inh: 0%
[15]
  %Inh: 16%
[16]
  %Inh: 0%
[17]
  %Inh: 19%
[18]
  %Inh: 0%
[19]
  %Inh: 0%
[20]
  %Inh: 0%

## Cc1ccc2c(-c3ccncc3)c(-c3ccc(F)cc3)nn2c1.Cl [GW461484]
[1]
  %Inh: 0%
[2]
  %Inh: 0%
[3]
  %Inh: 0%
[4]
  %Inh: 0%
[5]
  %Inh: 16%
[6]
  %Inh: 0%
[7]
  %Inh: 8%
[8]
  %Inh: 11%
[9]
  %Inh: 1%
[10]
  %Inh: 0%
[11]
  %Inh: 10%
[12]
  %Inh: 0%
[13]
  %Inh: 0%
[14]
  %Inh: 0%
[15]
  %Inh: 0%
[16]
  %Inh: 0%
[17]
  %Inh: 0%
[18]
  %Inh: 28%
[19]
  %Inh: 0%
[20]
  %Inh: 45%

## CN(C)CCOc1ccc(-c2cc(-c3c[nH]nc3-c3ccccn3)ccn2)cc1 [GW835314]
[1]
  %Inh: 12%
[2]
  %Inh: 0%
[3]
  %Inh: 0%
[4]
  %Inh: 24%
[5]
  %Inh: 0%
[6]
  %Inh: 0%
[7]
  %Inh: 25%
[8]
  %Inh: 2%
[9]
  %Inh: 29%
[10]
  %Inh: 2%
[11]
  %Inh: 9%
[12]
  %Inh: 0%
[13]
  %Inh: 13%
[14]
  %Inh: 1%
[15]
  %Inh: 16%
[16]
  %Inh: 0%
[17]
  %Inh: 17%
[18]
  %Inh: 45%
[19]
  %Inh: 0%
[20]
  %Inh: 16%

Source: PMC5540273 (PLoS ONE, 2017)
